High-throughput results (PubChem BioAssay)
NPC1 prom act: NPC1 promoter activation | Huh7 NPC1 promoter luciferase reporter, 24 h | Potency, µM (series often up to 9.22 µM), most hits filed as activators | 320,000 compounds, 2.4% hits; also: nearly all actives have a fitted effect of over 60% in size
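Quantitative HTS used a cell-based reporter: Huh7 cells stably bearing the NPC1 promoter upstream of luciferase were treated with compounds for 24 h, and promoter activation was read as luminescence.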
SMN2 splice up: SMN2 splice variant enhancement; HEK293 SMN2-luciferase splicing reporter, luminescence, 30-36 h; Potency, µM (doses to about 46.1 µM), usual class: activators; 210,000 compounds, 2.8% hits; also: nearly all actives have a fitted effect of over 55% in size
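qHTS luciferase splicing reporter: luminescence rises when SMN2 exon 7 is included in transfected HEK293 cells. Compound exposure lasted 30-36 h at 37C, with 4.5 mM final sodium butyrate as control, followed by a ONE-Glo read.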
Rab9 prom act: Rab9 promoter activation; Huh7 Rab9 promoter-luciferase reporter, luminescence, 24 h; Potency, µM (doses to about 9.22 µM), actives largely listed as activators; 320,000 compounds, 2.8% hits; also: nearly all actives have a fitted effect of over 60% in size
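Luciferase signal after 10 min detection reagent at ambient indicates Rab9 promoter upregulation; stably transfected Huh7 cells were treated 24 h with compound in DMSO at 37 °C, 5% CO2.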
FLuc modulator: firefly luciferase modulation, counter-screen for miR-21 project; 360,000 compounds, 6.9% hits; purified FLuc, Km substrates, luminescence inhibition; Potency, µM (doses to about 57.5 µM), most hits filed as inhibitors; AID 588342; also: nearly all actives have a fitted effect of over 55% in size
Target sequence (P08659 whole entry, looked up): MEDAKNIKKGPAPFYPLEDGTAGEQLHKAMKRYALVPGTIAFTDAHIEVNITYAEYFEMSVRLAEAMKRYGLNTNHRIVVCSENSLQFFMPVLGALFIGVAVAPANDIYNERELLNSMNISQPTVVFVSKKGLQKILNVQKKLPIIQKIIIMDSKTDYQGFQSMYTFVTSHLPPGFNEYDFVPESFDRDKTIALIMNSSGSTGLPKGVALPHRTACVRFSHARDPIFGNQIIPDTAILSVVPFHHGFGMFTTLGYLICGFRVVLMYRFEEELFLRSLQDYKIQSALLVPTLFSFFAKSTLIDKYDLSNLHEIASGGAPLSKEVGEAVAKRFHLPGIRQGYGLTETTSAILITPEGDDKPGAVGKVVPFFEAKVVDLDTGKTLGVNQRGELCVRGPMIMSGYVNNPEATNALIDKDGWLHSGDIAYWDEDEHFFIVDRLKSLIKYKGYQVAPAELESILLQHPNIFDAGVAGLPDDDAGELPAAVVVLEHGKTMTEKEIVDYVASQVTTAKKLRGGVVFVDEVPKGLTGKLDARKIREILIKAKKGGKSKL
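Biochemical qHTS of compounds, final roughly 60 µM downward over six points, against 10 nM purified firefly luciferase using Km concentrations of substrates (10 uM D-luciferin, 10 uM ATP) in Tris acetate pH 7.5 buffer; luminescence output.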
KinaseGlo FLuc: counter-screen: inhibitors of Kinase-Glo firefly luciferase. Potency, µM (series often up to 38.3 µM), actives largely listed as inhibitors. Kinase-Glo luciferase, ATP luminescence, 8 min. AID 1379. 200,000 compounds, 0.28% hits. Q27757; also: nearly all actives have a fitted effect of over 60% in size
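Compounds were added to a substrate mix at pH 7.2 (50 mM imidazole, 10 uM ATP, within the enzyme's linear range), followed by Kinase-Glo detection reagent; luminescence was measured after 8 minutes at ambient temperature.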
Hits are given with their value; – = inactive; ? = inconclusive; · = no result shown; ! = a repeat was not active; [ ] = another dose, or the depositor's remark. Most compounds without a hit are left out; they make up all but 7.3% or so of the library. Calls follow the shape of the dose curve; as a rule, active = well fitted curve in the direction sought with a large enough effect; inconclusive = small, poorly fitted or top-dose-only effect, or another doubt; inactive = no such curve, though single readings can be large; an effect the other way counts as inactive or inconclusive.

SMILES | NPC1 prom act | SMN2 splice up | Rab9 prom act | FLuc modulator | KinaseGlo FLuc
CC(=O)NC1CC(=O)N(c2ccc3c(c2)OCCO3)C1 (stereo not given) | · | · | · | – | ·
CCCc1ccc2oc(C(=O)NCCCN3CCOCC3)c(C)c2c1 | – | · | –[1.84 µM] | 13µM | ·
COC(=O)c1ccc(COc2cc(C)ccc2C)o1 | – | · | – | 11µM | ·
COc1ccc(Cc2nc(C(=O)Nc3ccc(OC)cc3)cs2)cc1 | – | – | – | 24µM | –
NNS(=O)(=O)c1cc(C(=O)O)cc(C(=O)O)c1 | · | –[9.22 µM] | · | · | –[7.66 µM]
CCOCCc1nn2c(=O)cc(COC(=O)COc3ccccc3Cl)nc2s1 | · | · | · | – | ·
CC(NC(=O)c1ccc2c(c1)sc1nc(-c3ccc(F)cc3)cn12)C12CC3CC(CC(C3)C1)C2 (stereo not given) | · | · | · | – | ·
N#C/C(=C\c1ccc(Cl)cc1)c1nc2ncccc2[nH]1 | – | – | – | 3µM | –
CCCCNC(=O)c1cccc(-n2c(C)nc3cccnc32)c1 | · | · | · | – | ·
COc1ccccc1NC(=O)c1cc2ccccc2nc1C | – | – | – | – | –
CC1(C)NC(=O)N(CCCCOc2ccc3ccccc3c2Cl)C1=O | ? | – | – | 21.3µM | –
CCc1ccc2oc(C(=O)Nc3cccc(C(F)(F)F)c3)cc(=O)c2c1 | · | – | · | – | ·
CCC12CN3CC(CC)(CN(C1)C3c1cccc(OC)c1O)C2=O (stereo not given) | · | – | · | – | ·
Cc1ccc(N2CCN(S(=O)(=O)c3ccc(F)c(C(=O)Nc4ccc(Cl)cc4Cl)c3)CC2C)cc1 (stereo not given) | · | · | · | – | ·
Cc1sc(NC(=O)c2ccccc2)c(C#N)c1-c1ccccc1 | 2.8µM | 8.9µM | 1.6µM | 2.4µM | –
N#C/C(=C\Nc1ccccn1)C(=O)C1CC1 | · | –[9.22 µM] | · | · | –[7.66 µM]
CCOc1ccc(/C=N/OCC(=O)Nc2ccc3c(c2)OCO3)cc1 | – | – | – | ? | –
CCOC(=O)Cc1csc(NC(=O)c2ccc(C)cc2)n1 | – | · | – | 11µM | –
CC(C(=O)NC1C=CS(=O)(=O)C1)N1C(=O)/C(=C/c2cccc(Cl)c2)SC1=S (stereo not given) | – | · | – | 15µM | ·
Cn1c(NC(=O)C[n+]2cc(-c3ccc(F)cc3)n3c2CCC3)cc(=O)n(C)c1=O | – | – | – | – | –
CN(C)S(=O)(=O)c1ccc(C(=O)Nc2cccc(C(=O)N3CCOCC3)c2)cc1 | – | · | – | – | ·
COC(=O)C1=C(C)NC(=O)/C1=C\c1cc(C)n(-c2ccccc2C)c1C | – | – | – | 16.9µM | –
C=CCS/C(N)=N\N=C\c1c(O)ccc2ccccc12 | – | · | 2.8µM | 4.8µM | ·
Cc1cc2oc(=O)cc(-c3ccccc3)c2c(C)c1-c1ccoc1 | · | · | · | · | –
COc1cc(C2c3c(-c4c(C)cc(C)cc4O)n[nH]c3C(=O)N2CCCOC(C)C)cc(OC)c1OC (stereo not given) | · | – | · | – | ·
SMILES | NPC1 prom act | SMN2 splice up | Rab9 prom act | FLuc modulator | KinaseGlo FLuc
O=C(O)c1ccc(Cl)cc1NC(=O)C1CCCO1 (stereo not given) | · | – | · | – | –
CCn1c2ccccc2c2cc(NC(=O)c3cccc(OC)c3)ccc21 | ? | ? | ? | 16.9µM | –
CCN(CCO)C[C@H]1CCC[C@H]2CCCC[C@@H]21 | · | –[9.22 µM] | · | · | –[7.66 µM]
Cc1cccc(/C=N/NC(=O)c2ccc3c(c2)OCCO3)c1O | 0.891µM | · | 0.501µM | 0.379µM | ·
Cc1ccc(CNC(=O)c2ccc(Cn3c(SCc4ccc(F)cc4)nc4cccnc43)cc2)o1 | · | – | · | 3.79µM | ·
CC(=O)Nc1ccccc1C(=O)C(=O)Nc1cccc(C(=O)NC2CC2)c1 | ? | –[1.84 µM] | 2.8µM | – | –
O=C(N/N=C/c1ccc(-c2ccccc2C(=O)O)o1)c1cccs1 | – | – | – | 13.5µM | –
C=CCc1ccc(OCC(O)CO)c(OC)c1 (stereo not given) | – | – | – | – | –
c1ccc(-c2nc3c4ccccc4ccn3c2CN2CCOCC2)cc1 | – | · | – | 4.78µM | ·
CCC(=O)Nc1ccccc1-c1nc2ccccc2n(C(C)C(=O)Nc2cccc(Cl)c2C)c1=O (stereo not given) | · | · | · | – | ·
CCOC(=O)C1CCCN(CCC(=O)Nc2cccc(C)c2)C1 (stereo not given) | 3.5µM | – | 3.2µM | 15µM! | –
CCN1CCN(Cc2c(O)ccc3c2O/C(=C\C=C\c2ccccc2OC)C3=O)CC1 | – | – | – | 4.8µM | –
CCOC(=O)c1sc(N2C(=O)c3oc4ccc(C)cc4c(=O)c3C2c2ccccc2F)nc1C (stereo not given) | · | – | · | – | ·
Cc1ccc(C(=O)Nc2nnc(C)s2)o1 | – | – | – | – | –
C=C1c2cccc(OC)c2O[C@H](C(=O)OCC)[C@@H]1CCC(C)C | · | · | · | · | –
CCOC(=O)CSC1=NC(=O)/C(=C\c2ccc(Cl)cc2)S1 | – | · | – | 10.7µM | –
O=C(CCC1CCCN(C(=O)CCC(F)(F)F)C1)NCc1ccc(F)c(F)c1 (stereo not given) | – | · | – | – | –
Cc1ccccc1NC(=O)c1c(NC(=O)c2ccccc2)sc2c1CCC2 | · | – | · | ? | ·
Cc1cccc(-n2ncc3c(NC4CCCCC4)ncnc32)c1 | 4.47µM | ? | 2µM | 1.51µM | –
Cc1ccc(CC(=O)c2ccc(Cl)cc2)cc1 | ? | · | ? | 4.78µM | ·
Cc1cccc(C(=O)NC(=O)Nc2ccc(-c3cc(C(F)(F)F)nn3-c3ccccc3)cc2)c1 | · | · | · | – | ·
CC(=O)c1ccc(N/C=C/C(=O)c2ccc(Br)cc2)cc1 | 2.8µM | · | 4µM | – | ·
Cc1cc(NS(=O)(=O)c2ccc(NC(=S)NC(=O)c3ccc(C(C)(C)C)cc3)cc2)no1 | – | – | – | 10.7µM | –
N#C/C(=C\N1CCOCC1)c1ccccc1 | – | – | – | – | –
Cc1ccccc1OCC(O)CN1C(=O)c2ccccc2C1=O (stereo not given) | – | · | – | 13µM | ·
SMILES | NPC1 prom act | SMN2 splice up | Rab9 prom act | FLuc modulator | KinaseGlo FLuc
C=CC[C@@](C(C)=O)(C(=O)OC)C(NC(=O)OC(C)(C)C)c1ccccc1 (stereo not given in full) | · | – | · | · | –
CCOc1ccc(C(=O)Nc2ccc(S(=O)(=O)Nc3nc(C)cc(C)n3)cc2)cc1OC | · | – | · | – | ·
Cc1ccsc1/C=N/N=C/c1sccc1C | 4µM | · | 1.6µM | 1.1µM | ·
Nc1ccc(C(=O)N/N=C/c2cn(Cc3ccc(F)cc3)c3ccccc23)cc1 | – | · | – | ? | ·
Cc1ccccc1NC(=O)c1c(C)oc2ccc(O)c(CN3CCN(C)CC3)c12 | · | – | · | – | ·
Cc1cc(-c2nnc(-c3cccc(Cl)c3)o2)no1 | 3.5µM | · | 2.5µM | 5.4µM | ·
COc1ccc(OC)c(C(=O)Cn2nnc3ccccc3c2=O)c1 | – | – | – | – | –
Cc1ccc(-c2c(C)sc(=NC(=O)c3ccco3)n2C)cc1 | 1.6µM | ? | 2.5µM | 0.95µM | –
CC(C)(C)C(=O)CSc1ncnc2c1cnn2-c1ccccc1 | 0.71µM | · | 0.63µM | 1.2µM | ·
Fc1ccc(-c2cn3cc(Cc4ccccc4)sc3n2)cc1 | · | 6.3µM | · | 0.12µM | ·
COc1ccc(S(=O)(=O)c2nnn(-c3ccc(C)c(Cl)c3)c2C)cc1 | · | – | · | – | ·
COc1cc(OC)c(NC(=O)N2CCc3c(sc4c3CCCC4)C2c2ccccc2)cc1Cl (stereo not given) | · | · | · | – | ·
Cc1nonc1C(=O)N/N=C/c1cccc(O)c1 | – | – | – | 12µM | 8.9µM
C#CCNC(=O)/C=C/c1ccc(OC)cc1 | – | 14µM | ? | 21µM | –
